# Experimental data from PMC7862700, “An all-to-all approach to the identification of sequence-specific readers for epigenetic DNA modifications on cytosine”.
# Tests used:
# Test in all cases: DAPPL (digital affinity profiling via proximity ligation, sequencing); 10 mM Tris-HCl pH 7.5, 50 mM NaCl, 1 mM DTT, 4% glycerol, room temperature, 30 min; GST-TFs on glutathione beads, 16-mer random dsDNA library, 0.1% formaldehyde crosslink after washing; high values mean tight binding
# [1] = target: T1, FLI1 (Homo sapiens, UniProt Q01543 1-452); conditions: protein: recombinant; tags: N-terminal GST; dsDNA, one strand shown
# T1 sequence: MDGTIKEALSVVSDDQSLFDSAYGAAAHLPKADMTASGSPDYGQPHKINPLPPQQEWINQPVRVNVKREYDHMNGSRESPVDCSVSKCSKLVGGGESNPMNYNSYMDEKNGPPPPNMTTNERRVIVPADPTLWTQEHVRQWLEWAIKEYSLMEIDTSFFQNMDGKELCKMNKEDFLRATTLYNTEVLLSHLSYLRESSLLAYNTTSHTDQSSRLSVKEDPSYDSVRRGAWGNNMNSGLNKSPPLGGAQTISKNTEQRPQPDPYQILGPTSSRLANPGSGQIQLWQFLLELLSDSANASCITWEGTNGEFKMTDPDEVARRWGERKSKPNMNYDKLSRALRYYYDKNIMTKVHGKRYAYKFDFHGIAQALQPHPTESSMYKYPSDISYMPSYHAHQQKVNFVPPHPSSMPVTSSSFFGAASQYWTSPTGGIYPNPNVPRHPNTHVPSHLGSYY
# Method in brief: (§1)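 Sequencing on an Illumina NextSeq500 followed washing, crosslinking with 0.1% formaldehyde, proximity ligation (BsaI/T4 ligase, 1 h, 37 °C) and PCR amplification of pools that had been incubated for 30 min at room temperature with 200 nmole of a random double-stranded 16-mer DNA library in Tris/NaCl/DTT/glycerol buffer. Each pool held DNA-barcoded human transcription factors, expressed in yeast as GST fusions and captured on glutathione beads, plus a tag-only sample. Binding signal is a hexamer's read frequency for a factor divided by its frequency in the tag-only sample.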
# [2] = target: T2, ELK1 (Homo sapiens, UniProt P19419 1-428); conditions: protein: recombinant; tags: N-terminal GST; dsDNA, one strand shown
# T2 sequence: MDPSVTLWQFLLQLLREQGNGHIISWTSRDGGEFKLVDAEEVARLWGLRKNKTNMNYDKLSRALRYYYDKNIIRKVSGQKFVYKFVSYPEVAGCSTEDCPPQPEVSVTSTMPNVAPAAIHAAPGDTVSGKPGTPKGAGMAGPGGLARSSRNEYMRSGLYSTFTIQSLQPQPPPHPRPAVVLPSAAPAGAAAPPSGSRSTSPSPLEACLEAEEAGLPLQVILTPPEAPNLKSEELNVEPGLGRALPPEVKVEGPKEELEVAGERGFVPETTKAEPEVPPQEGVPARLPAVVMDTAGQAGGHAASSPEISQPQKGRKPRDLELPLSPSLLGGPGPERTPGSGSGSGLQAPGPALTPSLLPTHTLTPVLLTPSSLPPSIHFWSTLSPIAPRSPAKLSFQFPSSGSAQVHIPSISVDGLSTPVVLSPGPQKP
# Method in brief: as §1
# [3] = target: T3, GABPA (Homo sapiens, UniProt Q06546 1-454); conditions: protein: recombinant; tags: N-terminal GST; dsDNA, one strand shown
# T3 sequence: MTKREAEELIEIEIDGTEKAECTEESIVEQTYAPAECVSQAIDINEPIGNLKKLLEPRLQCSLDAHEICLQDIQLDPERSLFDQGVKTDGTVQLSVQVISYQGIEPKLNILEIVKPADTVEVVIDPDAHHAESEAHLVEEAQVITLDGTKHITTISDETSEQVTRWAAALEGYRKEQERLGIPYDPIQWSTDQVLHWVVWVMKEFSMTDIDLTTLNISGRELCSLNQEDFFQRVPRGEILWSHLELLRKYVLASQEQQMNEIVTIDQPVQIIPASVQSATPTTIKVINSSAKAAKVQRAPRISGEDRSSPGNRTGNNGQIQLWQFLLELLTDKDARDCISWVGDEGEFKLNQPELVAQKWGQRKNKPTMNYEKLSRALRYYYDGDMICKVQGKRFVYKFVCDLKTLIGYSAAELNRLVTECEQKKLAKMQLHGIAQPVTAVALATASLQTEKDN
# Method in brief: as §1
# [4] = target: T4, ERG (Homo sapiens, UniProt P11308 1-479); conditions: protein: recombinant; tags: N-terminal GST; dsDNA, one strand shown
# T4 sequence: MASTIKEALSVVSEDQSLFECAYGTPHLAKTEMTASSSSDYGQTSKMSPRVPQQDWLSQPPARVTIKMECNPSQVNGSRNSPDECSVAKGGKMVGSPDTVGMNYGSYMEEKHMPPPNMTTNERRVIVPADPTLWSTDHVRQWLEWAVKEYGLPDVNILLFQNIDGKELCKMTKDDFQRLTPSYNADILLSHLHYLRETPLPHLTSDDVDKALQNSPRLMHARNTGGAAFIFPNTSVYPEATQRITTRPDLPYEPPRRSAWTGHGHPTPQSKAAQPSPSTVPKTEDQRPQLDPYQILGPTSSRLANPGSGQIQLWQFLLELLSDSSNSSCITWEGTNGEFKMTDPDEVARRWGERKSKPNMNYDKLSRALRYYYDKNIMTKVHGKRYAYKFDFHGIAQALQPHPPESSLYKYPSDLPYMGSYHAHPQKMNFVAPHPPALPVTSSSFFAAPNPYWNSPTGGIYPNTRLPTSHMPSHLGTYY
# Method in brief: as §1
# [5] = target: ELF1 (Homo sapiens, UniProt P32519 1-619); conditions: protein: recombinant; tags: N-terminal GST; dsDNA, one strand shown
# Chain of ELF1 (P32519 whole entry): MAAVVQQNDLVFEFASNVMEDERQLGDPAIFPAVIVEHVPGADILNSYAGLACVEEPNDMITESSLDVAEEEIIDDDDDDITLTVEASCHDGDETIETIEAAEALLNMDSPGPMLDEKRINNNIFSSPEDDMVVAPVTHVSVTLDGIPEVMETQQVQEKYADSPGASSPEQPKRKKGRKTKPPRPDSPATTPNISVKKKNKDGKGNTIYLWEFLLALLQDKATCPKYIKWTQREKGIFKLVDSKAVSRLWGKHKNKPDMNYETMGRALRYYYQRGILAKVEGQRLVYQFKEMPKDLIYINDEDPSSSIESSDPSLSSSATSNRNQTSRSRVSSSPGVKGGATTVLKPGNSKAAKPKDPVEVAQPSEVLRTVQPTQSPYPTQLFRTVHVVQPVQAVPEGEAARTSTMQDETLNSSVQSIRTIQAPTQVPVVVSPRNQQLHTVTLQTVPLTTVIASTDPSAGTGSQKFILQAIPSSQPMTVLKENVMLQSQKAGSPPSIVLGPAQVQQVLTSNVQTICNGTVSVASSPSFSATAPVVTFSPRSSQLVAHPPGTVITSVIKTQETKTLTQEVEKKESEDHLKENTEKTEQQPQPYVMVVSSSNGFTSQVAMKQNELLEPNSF
# Method in brief: as §1
# [6] = target: T5, EHF (Homo sapiens, UniProt Q9NZC4 1-300); conditions: protein: recombinant; tags: N-terminal GST; dsDNA, one strand shown
# T5 sequence: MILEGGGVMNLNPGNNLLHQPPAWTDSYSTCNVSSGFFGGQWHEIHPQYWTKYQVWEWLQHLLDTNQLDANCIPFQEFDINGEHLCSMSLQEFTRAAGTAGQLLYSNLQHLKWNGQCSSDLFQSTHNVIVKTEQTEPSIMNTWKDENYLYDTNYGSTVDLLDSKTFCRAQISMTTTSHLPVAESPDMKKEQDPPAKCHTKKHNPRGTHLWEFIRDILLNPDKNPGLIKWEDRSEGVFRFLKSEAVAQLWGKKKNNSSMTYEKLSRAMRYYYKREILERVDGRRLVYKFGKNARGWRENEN
# Method in brief: as §1
# [7] = target: SPI1 (Homo sapiens, UniProt P17947 1-270); conditions: protein: recombinant; tags: N-terminal GST; dsDNA, one strand shown
# Method in brief: as §1
# [8] = target: SPIB (Homo sapiens, UniProt Q01892 1-262); conditions: protein: recombinant; tags: N-terminal GST; dsDNA, one strand shown
# Chain of SPIB (Q01892 whole entry): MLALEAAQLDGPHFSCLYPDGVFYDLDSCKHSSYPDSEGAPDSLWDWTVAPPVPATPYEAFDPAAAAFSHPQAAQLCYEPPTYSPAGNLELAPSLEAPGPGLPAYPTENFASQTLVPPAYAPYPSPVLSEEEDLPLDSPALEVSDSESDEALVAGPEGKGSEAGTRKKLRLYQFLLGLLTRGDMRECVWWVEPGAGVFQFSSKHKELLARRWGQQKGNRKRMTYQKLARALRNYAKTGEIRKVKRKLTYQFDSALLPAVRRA
# Method in brief: as §1
# [9] = target: T6, ELK3 (Homo sapiens, UniProt P41970 1-407); conditions: protein: recombinant; tags: N-terminal GST; dsDNA, one strand shown
# T6 sequence: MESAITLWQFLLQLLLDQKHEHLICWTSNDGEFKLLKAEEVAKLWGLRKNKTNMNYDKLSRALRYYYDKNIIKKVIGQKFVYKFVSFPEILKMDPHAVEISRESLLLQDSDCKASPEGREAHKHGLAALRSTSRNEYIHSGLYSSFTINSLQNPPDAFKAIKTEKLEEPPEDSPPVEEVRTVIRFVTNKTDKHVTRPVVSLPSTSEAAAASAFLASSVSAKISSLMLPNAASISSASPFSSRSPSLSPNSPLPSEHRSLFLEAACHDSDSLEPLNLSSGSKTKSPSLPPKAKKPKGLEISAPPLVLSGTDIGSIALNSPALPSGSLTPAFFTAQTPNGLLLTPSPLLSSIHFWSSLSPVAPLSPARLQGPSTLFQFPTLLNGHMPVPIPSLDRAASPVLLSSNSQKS
# Method in brief: as §1
# [10] = target: T7, FEV (Homo sapiens, UniProt Q99581 1-238); conditions: protein: recombinant; tags: N-terminal GST; dsDNA, one strand shown
# T7 sequence: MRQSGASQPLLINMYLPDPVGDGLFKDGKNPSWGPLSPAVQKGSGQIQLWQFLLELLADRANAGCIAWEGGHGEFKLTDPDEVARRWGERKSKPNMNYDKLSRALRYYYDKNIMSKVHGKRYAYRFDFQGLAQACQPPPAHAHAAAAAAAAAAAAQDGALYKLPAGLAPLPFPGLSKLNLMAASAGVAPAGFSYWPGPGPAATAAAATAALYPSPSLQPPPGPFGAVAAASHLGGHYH
# Method in brief: as §1
# [11] = target: ETV5 (Homo sapiens, UniProt P41161 1-510); conditions: protein: recombinant; tags: N-terminal GST; dsDNA, one strand shown
# Chain of ETV5 (P41161 whole entry): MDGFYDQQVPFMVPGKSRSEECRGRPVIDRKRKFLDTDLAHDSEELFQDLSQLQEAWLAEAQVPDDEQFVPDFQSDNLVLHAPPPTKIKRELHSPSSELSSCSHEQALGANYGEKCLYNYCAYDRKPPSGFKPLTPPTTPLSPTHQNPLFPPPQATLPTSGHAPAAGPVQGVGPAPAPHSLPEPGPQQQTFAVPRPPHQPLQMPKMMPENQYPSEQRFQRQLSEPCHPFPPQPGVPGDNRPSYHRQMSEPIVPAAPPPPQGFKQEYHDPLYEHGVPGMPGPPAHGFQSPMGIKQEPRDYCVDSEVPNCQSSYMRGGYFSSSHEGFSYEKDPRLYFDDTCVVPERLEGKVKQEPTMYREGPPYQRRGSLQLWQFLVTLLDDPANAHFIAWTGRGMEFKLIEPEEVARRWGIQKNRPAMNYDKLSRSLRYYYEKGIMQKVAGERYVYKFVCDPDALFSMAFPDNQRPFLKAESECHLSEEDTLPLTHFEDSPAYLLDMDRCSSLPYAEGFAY
# Method in brief: as §1
# [12] = target: HSF1 (Homo sapiens, UniProt Q00613 1-529); conditions: protein: recombinant; tags: N-terminal GST; chain copies: 3; dsDNA, one strand shown
# Chain of HSF1 (Q00613 whole entry): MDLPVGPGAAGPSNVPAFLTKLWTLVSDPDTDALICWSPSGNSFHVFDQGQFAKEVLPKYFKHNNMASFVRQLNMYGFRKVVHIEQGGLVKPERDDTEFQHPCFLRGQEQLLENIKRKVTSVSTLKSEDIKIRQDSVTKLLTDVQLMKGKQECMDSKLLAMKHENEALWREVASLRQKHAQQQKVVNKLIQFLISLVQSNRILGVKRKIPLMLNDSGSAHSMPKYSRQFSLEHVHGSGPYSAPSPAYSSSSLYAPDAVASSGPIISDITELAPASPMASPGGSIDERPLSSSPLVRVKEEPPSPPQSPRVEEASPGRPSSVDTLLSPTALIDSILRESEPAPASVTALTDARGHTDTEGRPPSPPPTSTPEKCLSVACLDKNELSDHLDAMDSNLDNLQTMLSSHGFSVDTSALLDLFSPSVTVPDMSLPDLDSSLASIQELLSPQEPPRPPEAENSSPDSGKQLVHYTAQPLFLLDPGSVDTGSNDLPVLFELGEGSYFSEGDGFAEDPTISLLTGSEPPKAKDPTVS
# Method in brief: as §1
# [13] = target: T8, SPIC (Homo sapiens, UniProt Q8N5J4 1-248); conditions: protein: recombinant; tags: N-terminal GST; dsDNA, one strand shown
# T8 sequence: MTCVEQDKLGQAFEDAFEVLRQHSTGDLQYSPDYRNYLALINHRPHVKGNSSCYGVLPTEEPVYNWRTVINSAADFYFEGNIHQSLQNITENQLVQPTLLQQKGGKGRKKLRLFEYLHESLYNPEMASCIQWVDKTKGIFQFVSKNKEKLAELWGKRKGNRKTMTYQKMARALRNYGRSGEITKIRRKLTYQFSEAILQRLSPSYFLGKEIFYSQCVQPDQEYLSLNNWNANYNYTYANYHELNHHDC
# Method in brief: as §1
# [14] = target: ELF4 (Homo sapiens, UniProt Q99607 1-663); conditions: protein: recombinant; tags: N-terminal GST; dsDNA, one strand shown
# Chain of ELF4 (Q99607 whole entry): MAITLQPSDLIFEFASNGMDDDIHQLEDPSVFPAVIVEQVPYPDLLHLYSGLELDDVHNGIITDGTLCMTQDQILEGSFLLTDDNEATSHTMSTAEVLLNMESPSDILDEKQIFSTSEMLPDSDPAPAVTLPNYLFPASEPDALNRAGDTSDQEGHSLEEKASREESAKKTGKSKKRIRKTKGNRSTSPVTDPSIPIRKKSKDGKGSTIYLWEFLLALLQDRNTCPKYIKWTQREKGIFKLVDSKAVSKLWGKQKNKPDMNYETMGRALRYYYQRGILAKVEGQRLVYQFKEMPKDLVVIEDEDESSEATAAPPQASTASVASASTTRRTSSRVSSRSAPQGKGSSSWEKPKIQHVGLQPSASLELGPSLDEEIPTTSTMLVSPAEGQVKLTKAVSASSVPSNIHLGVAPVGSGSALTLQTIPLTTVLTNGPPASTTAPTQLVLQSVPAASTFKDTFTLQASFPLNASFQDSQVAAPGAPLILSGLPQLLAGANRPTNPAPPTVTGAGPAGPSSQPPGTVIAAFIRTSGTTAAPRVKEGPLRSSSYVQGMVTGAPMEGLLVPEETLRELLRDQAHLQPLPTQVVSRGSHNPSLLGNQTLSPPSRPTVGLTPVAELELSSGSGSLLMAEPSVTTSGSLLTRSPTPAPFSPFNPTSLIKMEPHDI
# Method in brief: as §1
# [15] = target: T9, ELK4 (Homo sapiens, UniProt P28324-2 1-405); conditions: protein: recombinant; tags: N-terminal GST; dsDNA, one strand shown
# T9 sequence: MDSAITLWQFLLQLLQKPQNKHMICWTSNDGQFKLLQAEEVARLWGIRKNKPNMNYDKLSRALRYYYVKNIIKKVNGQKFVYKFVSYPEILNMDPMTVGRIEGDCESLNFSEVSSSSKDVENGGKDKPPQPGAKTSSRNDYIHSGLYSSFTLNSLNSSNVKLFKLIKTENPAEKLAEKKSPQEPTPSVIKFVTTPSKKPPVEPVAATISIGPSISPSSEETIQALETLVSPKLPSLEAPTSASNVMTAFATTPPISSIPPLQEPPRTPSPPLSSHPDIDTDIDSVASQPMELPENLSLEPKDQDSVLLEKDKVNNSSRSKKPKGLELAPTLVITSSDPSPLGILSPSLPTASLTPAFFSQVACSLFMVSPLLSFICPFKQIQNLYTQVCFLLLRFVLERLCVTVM
# Method in brief: as §1
# [16] = target: T10, ETV2 (Homo sapiens, UniProt O00321 1-342); conditions: protein: recombinant; tags: N-terminal GST; dsDNA, one strand shown
# T10 sequence: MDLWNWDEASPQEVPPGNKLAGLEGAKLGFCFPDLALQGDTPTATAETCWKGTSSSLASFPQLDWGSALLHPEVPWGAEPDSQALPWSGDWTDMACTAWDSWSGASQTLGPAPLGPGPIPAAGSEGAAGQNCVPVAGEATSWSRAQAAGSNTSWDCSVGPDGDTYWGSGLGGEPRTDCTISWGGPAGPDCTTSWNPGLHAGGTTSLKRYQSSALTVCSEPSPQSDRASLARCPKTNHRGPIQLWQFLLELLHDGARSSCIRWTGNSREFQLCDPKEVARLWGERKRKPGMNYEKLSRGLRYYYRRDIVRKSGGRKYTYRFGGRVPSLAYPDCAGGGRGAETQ
# Method in brief: as §1
# [17] = target: T11, ELF3 (Homo sapiens, UniProt P78545 1-371); conditions: protein: recombinant; tags: N-terminal GST; dsDNA, one strand shown
# T11 sequence: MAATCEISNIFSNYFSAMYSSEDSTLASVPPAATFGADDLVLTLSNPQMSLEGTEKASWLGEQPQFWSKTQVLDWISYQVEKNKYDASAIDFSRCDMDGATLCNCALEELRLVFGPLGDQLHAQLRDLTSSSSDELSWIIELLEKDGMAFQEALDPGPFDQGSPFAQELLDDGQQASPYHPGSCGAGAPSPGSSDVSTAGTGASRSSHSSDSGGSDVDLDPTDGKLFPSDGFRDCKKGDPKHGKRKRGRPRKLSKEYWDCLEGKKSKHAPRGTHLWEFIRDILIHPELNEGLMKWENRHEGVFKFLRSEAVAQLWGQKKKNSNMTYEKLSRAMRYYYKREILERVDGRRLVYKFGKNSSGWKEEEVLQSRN
# Method in brief: as §1
# [18] = target: CRX (Homo sapiens, UniProt O43186 1-299); conditions: protein: recombinant; tags: N-terminal GST; dsDNA, one strand shown
# Chain of CRX (O43186 whole entry): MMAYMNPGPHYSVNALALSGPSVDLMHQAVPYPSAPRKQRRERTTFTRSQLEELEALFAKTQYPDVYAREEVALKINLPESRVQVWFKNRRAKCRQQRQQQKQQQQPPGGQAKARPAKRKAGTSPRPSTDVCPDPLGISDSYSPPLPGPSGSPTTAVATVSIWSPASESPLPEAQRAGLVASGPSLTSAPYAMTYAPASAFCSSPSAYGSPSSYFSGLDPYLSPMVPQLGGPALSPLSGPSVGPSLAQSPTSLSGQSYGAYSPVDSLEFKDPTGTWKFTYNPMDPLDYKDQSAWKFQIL
# Method in brief: as §1
# [19] = target: ETV1 (Homo sapiens, UniProt P50549 1-477); conditions: protein: recombinant; tags: N-terminal GST; dsDNA, one strand shown
# Chain of ETV1 (P50549 whole entry): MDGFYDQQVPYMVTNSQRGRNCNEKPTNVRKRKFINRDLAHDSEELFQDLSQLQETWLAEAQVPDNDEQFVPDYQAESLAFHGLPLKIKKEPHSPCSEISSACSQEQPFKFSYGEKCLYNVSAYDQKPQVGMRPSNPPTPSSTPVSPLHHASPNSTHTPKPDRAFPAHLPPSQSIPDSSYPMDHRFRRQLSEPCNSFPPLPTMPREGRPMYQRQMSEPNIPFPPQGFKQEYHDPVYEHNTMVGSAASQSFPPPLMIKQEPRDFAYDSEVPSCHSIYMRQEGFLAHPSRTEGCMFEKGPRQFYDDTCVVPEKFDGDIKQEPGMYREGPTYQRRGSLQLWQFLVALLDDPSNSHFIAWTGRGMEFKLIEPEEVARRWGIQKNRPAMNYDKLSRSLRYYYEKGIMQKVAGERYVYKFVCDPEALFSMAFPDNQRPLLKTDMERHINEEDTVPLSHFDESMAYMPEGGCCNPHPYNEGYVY
# Method in brief: as §1
sequence,measurement,setting,value
CTGCTA,binding signal,[1],"1.38 fold enrichment (6-mer frequency, TF over GST control)"
same,binding signal,[2],"1.53 fold enrichment (6-mer frequency, TF over GST control)"
same,binding signal,[3],"1.46 fold enrichment (6-mer frequency, TF over GST control)"
same,binding signal,[4],"1.39 fold enrichment (6-mer frequency, TF over GST control)"
same,binding signal,[5],"1.47 fold enrichment (6-mer frequency, TF over GST control)"
same,binding signal,[6],"1.5 fold enrichment (6-mer frequency, TF over GST control)"
same,binding signal,[7],"1.53 fold enrichment (6-mer frequency, TF over GST control)"
same,binding signal,[8],"1.43 fold enrichment (6-mer frequency, TF over GST control)"
same,binding signal,[9],"1.42 fold enrichment (6-mer frequency, TF over GST control)"
same,binding signal,[10],"1.47 fold enrichment (6-mer frequency, TF over GST control)"
same,binding signal,[11],"1.56 fold enrichment (6-mer frequency, TF over GST control)"
same,binding signal,[12],"1.37 fold enrichment (6-mer frequency, TF over GST control)"
same,binding signal,[13],"1.5 fold enrichment (6-mer frequency, TF over GST control)"
same,binding signal,[14],"1.42 fold enrichment (6-mer frequency, TF over GST control)"
same,binding signal,[15],"1.68 fold enrichment (6-mer frequency, TF over GST control)"
same,binding signal,[16],"1.49 fold enrichment (6-mer frequency, TF over GST control)"
same,binding signal,[17],"1.67 fold enrichment (6-mer frequency, TF over GST control)"
same,binding signal,[18],"1.36 fold enrichment (6-mer frequency, TF over GST control)"
same,binding signal,[19],"1.64 fold enrichment (6-mer frequency, TF over GST control)"
